Screening data: PubChem BioAssay, National Center for Advancing Translational Sciences (NCATS)
Hits are enriched below; roughly 2.8% of the tested compounds scored in any of these assays.
KDM5B inh = inhibitors of human KDM5B histone demethylase. Potency, µM (top dose mostly 57.7 µM), hits mostly inhibitors. 2.6% of 220,000 active. AID 1347165. KDM5B demethylase, FDH-coupled NADH fluorescence (FDH is formaldehyde dehydrogenase). Q9UGL1; active = well fitted inhibition curve with a large enough effect; inconclusive = small, poorly fitted or top-dose-only effect; inactive = no such curve, though single readings can be large or run the other way; note: potency is the fitted concentration of half-maximal effect; 0% is about no effect; nearly all actives have a fitted effect of over 70% in size
Target sequence (Q9UGL1 whole entry, looked up): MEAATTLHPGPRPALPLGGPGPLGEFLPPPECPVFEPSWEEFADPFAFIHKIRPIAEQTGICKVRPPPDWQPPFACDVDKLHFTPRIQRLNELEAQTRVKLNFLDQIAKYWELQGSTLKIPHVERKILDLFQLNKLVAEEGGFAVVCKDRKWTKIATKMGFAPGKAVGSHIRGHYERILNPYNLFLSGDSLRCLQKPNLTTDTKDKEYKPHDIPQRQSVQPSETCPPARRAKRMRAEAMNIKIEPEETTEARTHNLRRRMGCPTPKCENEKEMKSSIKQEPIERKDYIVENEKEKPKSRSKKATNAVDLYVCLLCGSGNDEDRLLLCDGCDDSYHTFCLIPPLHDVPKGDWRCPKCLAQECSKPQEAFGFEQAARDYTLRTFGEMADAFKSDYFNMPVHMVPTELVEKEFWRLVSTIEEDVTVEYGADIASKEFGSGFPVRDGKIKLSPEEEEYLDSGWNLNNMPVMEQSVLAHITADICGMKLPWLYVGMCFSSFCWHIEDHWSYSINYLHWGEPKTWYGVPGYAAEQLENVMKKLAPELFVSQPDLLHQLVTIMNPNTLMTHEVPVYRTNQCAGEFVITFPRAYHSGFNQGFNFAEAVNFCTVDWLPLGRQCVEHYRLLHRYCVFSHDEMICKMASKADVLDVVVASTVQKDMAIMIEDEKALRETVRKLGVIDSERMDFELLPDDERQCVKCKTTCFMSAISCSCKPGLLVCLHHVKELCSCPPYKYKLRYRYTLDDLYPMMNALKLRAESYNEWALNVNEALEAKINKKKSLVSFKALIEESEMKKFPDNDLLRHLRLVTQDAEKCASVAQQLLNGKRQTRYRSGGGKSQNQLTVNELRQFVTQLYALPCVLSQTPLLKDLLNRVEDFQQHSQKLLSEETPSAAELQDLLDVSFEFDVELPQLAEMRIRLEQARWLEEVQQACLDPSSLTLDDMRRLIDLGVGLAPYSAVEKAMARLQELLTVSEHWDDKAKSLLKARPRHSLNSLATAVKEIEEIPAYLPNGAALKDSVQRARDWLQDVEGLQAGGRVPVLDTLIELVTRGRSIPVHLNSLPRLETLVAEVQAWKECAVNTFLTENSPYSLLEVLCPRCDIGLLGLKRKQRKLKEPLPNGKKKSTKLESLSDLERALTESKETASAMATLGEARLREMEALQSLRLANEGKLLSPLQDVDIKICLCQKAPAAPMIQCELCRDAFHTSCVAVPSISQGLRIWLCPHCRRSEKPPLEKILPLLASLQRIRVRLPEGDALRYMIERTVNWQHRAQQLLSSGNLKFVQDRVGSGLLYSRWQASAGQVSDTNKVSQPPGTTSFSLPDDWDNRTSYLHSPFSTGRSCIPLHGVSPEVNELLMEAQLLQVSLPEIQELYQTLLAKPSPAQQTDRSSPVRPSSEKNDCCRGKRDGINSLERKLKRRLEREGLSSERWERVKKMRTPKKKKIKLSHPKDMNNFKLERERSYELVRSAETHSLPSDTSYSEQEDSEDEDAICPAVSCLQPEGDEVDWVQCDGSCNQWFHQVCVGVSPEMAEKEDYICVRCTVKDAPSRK
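Measured: NADH fluorescence change, 30 min, RT. System: KDM5BΔAP 200 nM final, H3K4me3 peptide, α-KG, Fe(II), ascorbate, NAD⁺ plus FDH, pH 7.5 HEPES. Compounds: titrated, 10 min pre-incubation with enzyme.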
IP6K1 inhibitor = blocks human inositol hexakisphosphate kinase 1. Q92551. IP6K1 kinase, ADP-Glo luminescence, 2 h; hits give low values. activity change, % (series mostly up to about 58 µM). 0.81% of 140,000 active; in the data active = activity change below about -25%; note: % is set by controls: 0 for no effect and ±100 for the full control effect
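ADP-Glo luminescence measures ADP made by human IP6K1 during a 2 h RT reaction with ATP/IP6 (mix at 1.3 mM/130 uM); top library doses 57.5 and 19.1 uM final.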
An asterisk follows results filed as active.

`COc1ccccc1-c1cc(C(=O)Nc2ccc(Cl)cc2)c2cnn(C)c2n1` gave IP6K1 inhibitor -14.
O=C(NCc1ccc(F)c(F)c1)c1ccc2nnc(-c3ccc(F)cc3)n2c1 was read as IP6K1 inhibitor 14.
For Cc1noc(-c2cccn3c(CNC(=O)c4cccc(Cl)c4)nnc23)n1 the results were KDM5B inh 14µM* and IP6K1 inhibitor 2.
Screening COC(=O)c1c(SCC(=O)Nc2ccccc2C(F)(F)F)[nH]c2ccc(Cl)cc2c1=O returned KDM5B inh inactive and IP6K1 inhibitor -1.
For CC1C/C(=N/NC(=S)NC2CCCCC2)CC(C)(C)C1 (centres undefined) the results were KDM5B inh inactive.
`CN(C)c1ccc(-c2ccnc(N[C@H]3CO[C@H]4[C@@H]3OC[C@H]4OC(=O)NCc3ccccc3)n2)cc1` gave KDM5B inh 28µM* and IP6K1 inhibitor 3.
`C[S+](=O)([O-])c1cccc(-c2ncc3c(n2)OCCN(CC2CC2)C3=O)c1` gave KDM5B inh inactive and IP6K1 inhibitor 0.
For CC(C)(Oc1nn(CCN2CCOCC2)c2ccccc12)C(=O)NCCc1ccccc1 the results were KDM5B inh inactive and IP6K1 inhibitor 9.
Screening CCS(=O)(=O)c1ncc(Cl)c(C(=O)N2CCN(c3cccc(Cl)c3)CC2)n1 returned KDM5B inh inactive and IP6K1 inhibitor -6.
`O=C(NCCc1ccccc1)c1noc(-c2ccc3c(c2)OCO3)n1` gave KDM5B inh inconclusive and IP6K1 inhibitor -1.
`Cc1ccc(-c2noc([C@@H]3Cc4nc[nH]c4CN3Cc3ccc(C(=O)O)cc3)n2)cc1` gave KDM5B inh 35µM* and IP6K1 inhibitor 1.
`COCCn1cnc2ccc(-c3ccnn3C)nc2c1=O` gave KDM5B inh 35µM* and IP6K1 inhibitor 10.
Screening COc1ccccc1-c1cccc(C(=O)N2CCN(C(=O)NC3CCCC3)CC2)c1 returned IP6K1 inhibitor 4.
CCOC(=O)c1c(NC(C)=O)c2c3c(sc2n1Cc1nc(-c2cccc(Cl)c2)oc1C)CCCC3 was read as KDM5B inh inactive and IP6K1 inhibitor -5.
Fc1ccc(CNC[C@H]2Cn3c(-c4ccc(Cl)cc4)cnc3CO2)cc1 was read as KDM5B inh inactive and IP6K1 inhibitor -5.
CCCc1noc(-c2cccn3c(CNC(=O)c4ccccc4Cl)nnc23)n1 was read as KDM5B inh 28µM* and IP6K1 inhibitor -3.
For Cc1cn2nc(C(=O)NC(C)c3ccc(F)cc3)cc2c(N2CCCC2)n1 (centres undefined) the results were KDM5B inh inactive and IP6K1 inhibitor -3.
CN(C)Cc1ccc2c(c1)c(OC(C)(C)C(=O)NCCN1CCOCC1)nn2Cc1ccccc1 was read as KDM5B inh 22µM* and IP6K1 inhibitor -3.
`Cc1nc2scc(CC(=O)N3CCCC3)n2c(=O)c1-c1cc(C)n(-c2ccc(F)cc2)n1` gave KDM5B inh inconclusive and IP6K1 inhibitor 29.
Screening COc1cc(F)ccc1-c1ccnc2ncnn12 returned KDM5B inh 25µM* and IP6K1 inhibitor 5.
`Cc1noc(-c2ccn3c(CNC(=O)C(C)c4ccccc4)nnc3c2)n1` (centres undefined) gave KDM5B inh 28µM* and IP6K1 inhibitor 21.
`COc1ccc(CN2CCNc3cc(Nc4ccccc4)ncc3C2)cc1O` gave KDM5B inh 28µM* and IP6K1 inhibitor 3.
`CCc1noc(-c2cn(C3CCN(C(=O)c4ccccc4)CC3)nn2)n1` gave KDM5B inh inactive and IP6K1 inhibitor 30.
O=C(Cc1cccc(Cl)c1)NC1CCN(C(=O)c2ccc(-c3cccs3)cc2)CC1 was read as IP6K1 inhibitor 20.
COC(CNc1nc(-c2ccccn2)nc2c1c(C)nn2C)c1cccs1 (centres undefined) was read as KDM5B inh 28µM* and IP6K1 inhibitor 1.
`COc1ccccc1-c1ccnc(N[C@H]2CO[C@H]3[C@@H]2OC[C@@H]3NS(=O)(=O)c2cccs2)n1` gave KDM5B inh inconclusive and IP6K1 inhibitor -7.
COc1ccc(Nc2cc3c(cn2)CN(CCc2ccccc2)CCN3)cn1 was read as KDM5B inh inconclusive and IP6K1 inhibitor -20.
`O=C(Nc1nn(Cc2ccccc2)c2cccc(N3CCOCC3)c12)C1CCC1` gave KDM5B inh 25µM* and IP6K1 inhibitor -4.
For O=C(NCC1Cn2cccc2CN1Cc1ccccc1)c1ccoc1 (centres undefined) the results were KDM5B inh 28µM* and IP6K1 inhibitor -12.
COc1ccccc1-c1ccc2c(C(=O)N3CCC(C#N)CC3)nn(C)c2n1 was read as IP6K1 inhibitor 10.
For COc1cc(CN2CCC[C@H]2c2nc(-c3ccc(-c4ccncc4)nc3)no2)cc(OC)c1OC the results were KDM5B inh inactive and IP6K1 inhibitor -10.
Cc1cccc(C)c1-c1cc(C(=O)NCc2cccc(Cl)c2)c2cnn(C)c2n1 was read as IP6K1 inhibitor 1.
CCC(C)NC(=O)Cc1csc2nc(C)c(-c3cc(C)n(-c4ccc(C)cc4C)n3)c(=O)n12 (centres undefined) was read as KDM5B inh 28µM* and IP6K1 inhibitor -2.
For COc1cccc(-c2cccc(COc3cnc4c(ccn4CC(=O)O)c3)c2)c1F the results were KDM5B inh 35µM* and IP6K1 inhibitor -22.
Screening Cc1ccc(C#N)c(N2CCCC(c3nccn3CC3CCC3)C2)n1 (centres undefined) returned KDM5B inh 32µM* and IP6K1 inhibitor -12.
Screening Cn1ncc2c(C(=O)NC3CCc4ccccc43)cc(-c3ccccc3C(F)(F)F)nc21 (centres undefined) returned IP6K1 inhibitor 5.
Screening O=C(CCCc1ccccc1)NC1CCN(c2cc(-c3ccccc3)[nH]n2)CC1 returned KDM5B inh inactive and IP6K1 inhibitor 32.
Cn1ncc2c(C(=O)NC3CCC3)cc(-c3ccc(F)cc3)nc21 was read as IP6K1 inhibitor -3.
Screening N#Cc1cccc(CN2CCc3nc(C(=O)NCC4CC4)oc3CC2)c1 returned KDM5B inh inconclusive and IP6K1 inhibitor 28.
Cn1c2c(c3ccccc31)CN(C(=O)c1ccccc1)CC2 was read as KDM5B inh inconclusive and IP6K1 inhibitor 3.
For COC(=O)CNC(=O)C1CCCN(c2nccc(Nc3ccc(OC)cc3)n2)C1 (centres undefined) the results were IP6K1 inhibitor 5.
O=c1ncn(Cc2ccccc2)c2ccc(NCCOc3ccccc3)nc12 was read as KDM5B inh 35µM* and IP6K1 inhibitor -3.
CCCNC(=O)c1ccc(OCc2nnc(C(=O)Nc3ccccc3F)s2)cc1 was read as KDM5B inh inactive.
CCN(CC)CCNC(=O)CCc1cc2cc(OC)ccc2[nH]c1=O was read as KDM5B inh 28µM* and IP6K1 inhibitor 9.
`O=C(c1cnccn1)N1CCC(Nc2cccnc2)C1` (centres undefined) gave KDM5B inh inconclusive and IP6K1 inhibitor 8.
`O=C(NCc1cccc(Cl)c1)c1noc(-c2ccc3c(c2)OCO3)n1` gave KDM5B inh 28µM* and IP6K1 inhibitor -3.
`Cc1nn(C)c(C)c1S(=O)(=O)N1CCCC(C(=O)N2CCCn3nc(-c4ccc(F)cc4)cc3C2)C1` (centres undefined) gave IP6K1 inhibitor 5.
`Cc1ccc(-c2ccc3nnc(CNC(=O)Cc4ccccc4Cl)n3n2)cc1` gave KDM5B inh inconclusive and IP6K1 inhibitor -15.
O=C(O)COc1cccc(NS(=O)(=O)c2ccc(Br)cc2)c1 was read as KDM5B inh inactive.
Screening Nc1ncccc1CN1CCCC12CCN(c1ccc(C(F)(F)F)cn1)CC2 returned KDM5B inh inconclusive and IP6K1 inhibitor 8.
For CC1(C)[C@H](Cc2cc(CC3CCCCC3)on2)C[C@@H]1NS(C)(=O)=O the results were KDM5B inh inconclusive and IP6K1 inhibitor -14.
